Source: PubChem BioAssay
Sfp inh – qHTS Assay for Inhibitors of Bacillus subtilis Sfp phosphopantetheinyl transferase (PPTase) | 4'-phosphopantetheinyl transferase ffp (Bacillus subtilis), Q9F4F7 | Biochemical Sfp PPTase activity, qHTS | Potency, µM, without a hit: largest response in the series, negative = inhibition, actives largely listed as inhibitors | 310,000 compounds, 3.5% hits;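 further: the enzyme is Sfp with the accession as filed and its product quenches rhodamine fluorescence; 0% = enzyme reaction without inhibitor and -100% = no enzyme wells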
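Fluorescence-quenching assay with 15 nM Sfp, 5 uM rhodamine-CoA and 12.5 uM BHQ-2-labelled ybbR peptide in pH 7.6 Hepes/MgCl2 buffer. Enzyme was pre-incubated with compound for 15 min at room temperature. Rate was taken from the 30-min fluorescence change (525/598 nm).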
JMJD2A Tudor inh – qHTS Assay for Inhibitors of JMJD2A-Tudor Domain; AlphaScreen JMJD2A-Tudor / H3K4me3 peptide binding; Potency, µM (titrated, usually from 114 µM), inactives show at the highest dose activity change, negative = inhibition, actives largely listed as inhibitors; 390,000 compounds, 4.4% hits; further: on the % scale 0 is the no-effect control and ±100 the full control effect; nearly all actives have a fitted effect of over 50% in size
G9a block – qHTS Assay for Inhibitors of Histone Lysine Methyltransferase G9a; Histone-lysine N-methyltransferase EHMT2 (Homo sapiens), Q96KQ7; G9a H3K9 monomethylation, AlphaScreen, 2 h; Potency, µM (titrated, usually from 102 µM), without a hit: top-dose activity, negative = inhibition, most hits filed as inhibitors; 350,000 compounds, 8.8% hits; AID 504332, 2011; further: on the % scale 0 is the no-effect control and ±100 the full control effect; nearly all actives have a fitted effect of over 75% in size
Target sequence (Q96KQ7 913-1193 limits assumed): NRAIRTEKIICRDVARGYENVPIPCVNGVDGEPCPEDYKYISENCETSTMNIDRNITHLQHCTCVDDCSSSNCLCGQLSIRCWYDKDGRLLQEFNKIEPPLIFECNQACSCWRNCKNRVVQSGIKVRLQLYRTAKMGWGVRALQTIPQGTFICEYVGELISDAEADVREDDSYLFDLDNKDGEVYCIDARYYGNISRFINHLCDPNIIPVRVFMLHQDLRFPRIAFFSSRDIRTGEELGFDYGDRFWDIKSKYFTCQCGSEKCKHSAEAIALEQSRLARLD
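G9a (20 nM) was preincubated 15 min with compound, then reacted 2 h at room temperature with 500 nM biotin-H3K9 peptide and 20 µM SAM. Monomethyl-H3K9 detected by AlphaScreen using anti-H3K9me1 antibody.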
BAZ2B block – qHTS Assay for Inhibitors of BAZ2B; Bromodomain adjacent to zinc finger domain protein 2B (Homo sapiens), Q9UIF8; AlphaScreen BAZ2B-H3K14Ac peptide displacement; Potency, µM (top dose mostly 114 µM), for the others: at the top dose activity change, negative = inhibition, most hits filed as inhibitors; 360,000 compounds, 4.4% hits; AID 504333, 2011; further: on the % scale 0 is the no-effect control and ±100 the full control effect; nearly all actives have a fitted effect of over 60% in size
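Inhibition is scored as reduced AlphaScreen emission. The BAZ2B/b-H3(5-23)K14Ac complex (50 nM each) in PBS pH 7.4, 0.01% Tween-20 meets compound (up to 110 uM) for 30 min at RT before bead addition.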
HP1b chromo inh – HTS for Inhibitors of HP1-beta Chromodomain Interactions with Methylated Histone Tails. Chromobox protein homolog 1 (Homo sapiens), P83916. AlphaScreen HP1-beta / biotin-H3K9me3 peptide binding. Potency, µM (titrated, usually from 114 µM), for the others: at the top dose activity change, negative = inhibition, usual class: inhibitors. 390,000 compounds, 0.56% hits. AID 540317, 2011; further: nearly all actives have a fitted effect of over 70% in size
Target sequence (P83916 whole entry, looked up): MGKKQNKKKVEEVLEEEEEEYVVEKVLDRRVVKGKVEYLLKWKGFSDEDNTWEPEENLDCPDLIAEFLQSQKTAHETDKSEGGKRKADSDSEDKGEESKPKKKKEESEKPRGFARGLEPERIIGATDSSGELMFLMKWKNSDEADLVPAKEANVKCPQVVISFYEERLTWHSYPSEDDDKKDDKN
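HP1-beta protein (50 nM final) preincubated 30 min at room temperature with biotinylated H3(1-18)K9me3 peptide (50 nM) in PBS pH 7.4, 0.01% Tween-20, then compound added for 30 min. AlphaScreen streptavidin donor/nickel chelate acceptor beads (10 ug/mL final), 30 min dark, luminescence read.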
TDP1 inh – qHTS Assay for Inhibitors of Tyrosyl-DNA Phosphodiesterase (TDP1); Tyrosyl-DNA phosphodiesterase 1 (Homo sapiens), Q9NUW8; recombinant TDP1, AlphaScreen DNA substrate cleavage; Potency, µM (highest dose often 130 µM), for inactives: at the top dose activity change, negative = inhibition, usual class: inhibitors; 350,000 compounds, 0.28% hits; AID 485290, 2010; further: on the % scale 0 is the no-effect control and ±100 the full control effect; nearly all actives have a fitted effect of over 40% in size
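E. coli-derived human Tdp1, 1 nM final. Cpd preinc 15 min RT; substrate 15 nM final, 5 min RT; AS bead mix 10 ug/ml final, 10 min RT. Signal loss = tyrosine-FITC cleavage. No-enzyme wells = max signal.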
Active calls of the source: *; ? = inconclusive; · = not tested or not shown; [ ] = another dose, or the depositor's remark. Sampled rows, rich in hits. Any-hit rate of the full collection: about 12%. The call rests on the fitted dose curve; in most records, active means well fitted curve in the direction sought with a large enough effect; inconclusive means small, poorly fitted or top-dose-only effect, or another doubt; inactive means no such curve, though single readings can be large; an effect the other way counts as inactive or inconclusive. Potency means the concentration at half of the fitted maximal effect.

SMILES	Sfp inh	JMJD2A Tudor inh	G9a block	BAZ2B block	HP1b chromo inh	TDP1 inh
COC(=O)c1sc2nc(CN3CCOCC3)nc(N3CCOCC3)c2c1C	10%	-26%	?	0%	63%	5%
CCc1ccc(-n2c(C)nc3cc(C(=O)NCCc4ccccc4)ccc32)cc1	·	-28%	?	-15%	29%	10%
CCCc1nc2sc3c(=O)[nH]cnc3c2c2c1CCCC2	5%	·	·	-2%	·	-5%
O=C(N/N=C/c1cc(Cl)cc([N+](=O)[O-])c1O)NC12CC3CC(CC(C3)C1)C2	-1%	50µM*	10µM*	8.9µM*	?	5%
O=C(NCc1ccc2[nH]c3c(c2c1)CCCC3)N1CCOCC1	-18%	·	?	-1%	·	7%
Cc1cc(NS(=O)(=O)c2ccc(NC(=S)NC(=O)c3ccc(Br)cc3)cc2)no1	?	-32%	?	-32%	-14%	6%
COC(=O)Cn1cc(C#N)c2ccccc21	1%	-8%	10µM*	0%	17%	-7%
O=C(NN1C(=O)NC2(CCCCC2)C1=O)c1ccc(-c2ccc([N+](=O)[O-])cc2)o1	10%	-34%	79µM*	-29%	1%	6%
O=C(O)/C(=C\c1ccc(-c2ccccc2[N+](=O)[O-])o1)c1ccccc1	-40%	?	?	?	-16%	·
CC(C)(C)c1ccc(Cn2nnc3c(=O)[nH]c(C4CCN(C(=O)c5ccco5)CC4)nc32)cc1	-1%	79µM*	?	?	-28%	8%
Cc1ccc2c(c1C)NC(C(=O)O)C1CC=CC21 (stereo not drawn)	45µM*	7.9µM*	8.9µM*	7.1µM*	11µM*	-12%
NC(=O)c1ccc(NC(=O)C2CCCC2)cc1	6%	-5%	·	-26%	17%	·
CCOc1ccc(N2C(=O)C3Sc4[nH]c(=O)sc4C(/C=C/c4ccccc4)C3C2=O)cc1 (stereo not drawn)	-25%	40µM*	11µM*	45µM*	?	7%
O=C(Nc1ccc(Br)cn1)c1cccc(C(=O)Nc2ccc(Br)cn2)c1	2%	89µM*	20%	-1%	63%	·
COc1ccc(CNC(=O)c2ccc(-c3nc(CSc4ccccc4)c(C)o3)cc2)cc1	·	?	-26%[59 µM]	-7%	7%	6%
COc1ccccc1C(=O)NC(=O)Nc1ccc(-n2nc(C(F)(F)F)cc2C(F)(F)F)cc1	·	-7%	7%[59 µM]	-9%	39%	-2%
O=C(Cc1ccc(Cl)cc1)Nc1cc(S(=O)(=O)N2CCOCC2)ccc1N1CCCC1	9%	-7%[11.4 µM]	45µM*	-9%	36%	-2%
O=C(CSCc1ccccn1)Nc1ccccc1	11%	2%[11.4 µM]	-31%[59 µM]	-2%	34%	6%
CCCCCCCC1=CC2=C(Cl)C(=O)C(C)(OC(C)=O)C(=O)C2=CO1 (stereo not drawn)	0%	·	·	·	·	-2%
CC(=O)Nc1cccc(NC(=O)CSc2nnc(Cc3cccn3C)n2CCc2ccccc2)c1	3%	-16%	50µM*	-37%	1%	7%
Cc1occc1C(=O)N1CCN(C(c2ccccc2)c2ccccc2)CC1	-7%	?	40µM*	?	3%	9%
COC(=O)NC(NC(=S)Nc1ccc([N+](=O)[O-])cc1)C(Cl)(Cl)Cl (stereo not drawn)	-5%	?	10µM*	-13%	-10%	10%
O=C(COC(=O)CNC(=O)c1ccccc1)Nc1nnc(-c2ccccc2)o1	·	?	45µM*	?	51%	-11%[0.505 µM]
O=S(c1cc(Cl)cc(Cl)c1O)c1cc(Cl)cc(Cl)c1O	-16%	·	?	·	·	3%
COc1ccc(NC(=O)Cc2csc(C)n2)cc1	·	-1%	7%[59 µM]	1%	39%	-2%
SMILES	Sfp inh	JMJD2A Tudor inh	G9a block	BAZ2B block	HP1b chromo inh	TDP1 inh
CC(C)(C)C1CCc2c(sc3nc(SCC(=O)O)nc(N)c23)C1 (stereo not drawn)	-2%	-12%	28µM*	-13%	14%	4%
C=C(c1ccccc1)c1ccc(N(C)C)cc1	-11%	45µM*	17%[2.33 µM]	?	?	·
O=C1OC[C@H]2CCCN2C(=O)[C@@H](CC(=O)N(CCO)Cc2ccccc2)C/C=C\C[C@H]1Cc1ccc(F)cc1	·	-23%	·	·	22%	2%
CC(C)C[C@H](NC(=O)NCc1ccc(Cl)cc1)C(=O)O	15%	-25%	35µM*	2%	13%	0%
COc1ccc(CCNS(=O)(=O)c2ccc(F)c(C(=O)Nc3ccc(Cl)cc3)c2)cc1OC	·	-24%	-5%[59 µM]	-15%	13%	5%
COc1ccc(C2NC(=O)N(C)C3=C2C(=O)N(c2ccccc2)C3)cc1 (stereo not drawn)	·	-3%	-6%[59 µM]	?	24%	5%
Cn1c(=O)n(C)c2cc(N3CCCCC3)c(NC(=O)c3ccccc3)cc21	0%	-12%	19%	50µM*	14%	0%
COc1cc(OC)c2ccc(=O)oc2c1C(CC(=O)N1CCN(c2ccccc2)CC1)c1ccc2c(c1)OCO2 (stereo not drawn)	-1%	40µM*	13%[12.7 µM]	40µM*	-27%	4%
O=C(NNS(=O)(=O)c1ccc([N+](=O)[O-])cc1)c1ccc([N+](=O)[O-])cc1	2%	1.3µM*	17%[2.33 µM]	-19%	?	·
CCOC(=O)CC(NS(=O)(=O)c1ccc2[nH]c3c(c2c1)CCCC3)c1ccccc1Cl (stereo not drawn)	·	35µM*	6.3µM*	35µM*	?	6%
Cc1cc(C)c(C)c(OCC(=O)Nc2ccc(S(=O)(=O)Nc3nc(C)cc(C)n3)cc2)c1	·	-21%	14µM*	-15%	12%	·
O=C(NCC(c1ccc(Cl)cc1)N1CCCCC1)c1ccc(F)cc1 (stereo not drawn)	·	2%	3%[59 µM]	4%	40%	6%
Cc1ccc(C(=O)NCC(=O)OC(C(=O)Nc2cc(C(F)(F)F)ccc2Cl)c2ccccc2)cc1 (stereo not drawn)	·	-20%	·	·	·	-1%
Cc1cccc(NC(=O)CSc2c3c(nc4ccccc24)CCC3)n1	12%	-1%	16%[59 µM]	-5%	26%	1%
